According to ChEMBL document CHEMBL1961873, “Compounds: GSK PKIS; Assays: Nanosyn kinase panel” (2012):

Assays:
[1] = molecular target: Sphingosine kinase 1 (Homo sapiens) (UniProt Q9NYA1); settings: at 1 µM;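 note: mean SPHK1 inhibition value reported from the GSK PKIS kinase panel screen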
[2] = molecular target: T1, Sphingosine kinase 2 (Homo sapiens) (UniProt Q9NRA0); settings: at 0.1 µM
T1 sequence (whole entry): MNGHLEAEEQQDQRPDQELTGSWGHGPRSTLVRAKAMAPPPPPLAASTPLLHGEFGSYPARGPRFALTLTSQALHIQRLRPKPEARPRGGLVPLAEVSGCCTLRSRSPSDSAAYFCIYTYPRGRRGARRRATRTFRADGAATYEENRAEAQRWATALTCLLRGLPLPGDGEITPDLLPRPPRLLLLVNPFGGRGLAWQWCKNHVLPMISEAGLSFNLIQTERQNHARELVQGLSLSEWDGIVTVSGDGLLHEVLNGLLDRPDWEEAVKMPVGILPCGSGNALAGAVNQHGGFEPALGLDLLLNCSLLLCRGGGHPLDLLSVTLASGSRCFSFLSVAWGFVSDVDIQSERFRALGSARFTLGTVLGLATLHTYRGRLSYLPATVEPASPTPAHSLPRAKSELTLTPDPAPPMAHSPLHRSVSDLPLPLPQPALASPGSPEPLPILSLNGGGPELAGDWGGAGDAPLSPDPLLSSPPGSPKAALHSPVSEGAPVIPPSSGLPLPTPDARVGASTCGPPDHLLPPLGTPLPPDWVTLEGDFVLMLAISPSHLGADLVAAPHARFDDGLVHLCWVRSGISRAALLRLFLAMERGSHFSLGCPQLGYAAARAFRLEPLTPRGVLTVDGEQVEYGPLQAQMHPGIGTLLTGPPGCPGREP

[3] = molecular target: T1, Sphingosine kinase 2 (Homo sapiens); settings: at 1 µM
[4] = molecular target: Casein kinase II subunit alpha (Homo sapiens) (UniProt P68400); settings: at 0.1 µM
Sequence of Casein kinase II subunit alpha (Homo sapiens) (P68400 whole entry, looked up): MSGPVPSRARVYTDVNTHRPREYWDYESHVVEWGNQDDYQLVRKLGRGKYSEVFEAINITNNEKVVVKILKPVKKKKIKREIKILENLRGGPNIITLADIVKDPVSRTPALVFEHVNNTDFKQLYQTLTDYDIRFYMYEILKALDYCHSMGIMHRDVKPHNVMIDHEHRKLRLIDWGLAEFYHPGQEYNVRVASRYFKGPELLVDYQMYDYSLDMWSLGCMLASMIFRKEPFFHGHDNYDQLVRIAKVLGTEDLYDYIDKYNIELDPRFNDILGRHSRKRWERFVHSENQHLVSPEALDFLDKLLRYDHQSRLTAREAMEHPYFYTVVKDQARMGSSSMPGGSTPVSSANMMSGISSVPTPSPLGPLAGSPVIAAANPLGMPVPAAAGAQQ

[5] = molecular target: Casein kinase II subunit alpha (Homo sapiens) (UniProt P68400); settings: at 1 µM
[6] = molecular target: T2, Inhibitor of nuclear factor kappa-B kinase subunit alpha (Homo sapiens) (UniProt O15111); settings: at 0.1 µM
T2 sequence (whole entry): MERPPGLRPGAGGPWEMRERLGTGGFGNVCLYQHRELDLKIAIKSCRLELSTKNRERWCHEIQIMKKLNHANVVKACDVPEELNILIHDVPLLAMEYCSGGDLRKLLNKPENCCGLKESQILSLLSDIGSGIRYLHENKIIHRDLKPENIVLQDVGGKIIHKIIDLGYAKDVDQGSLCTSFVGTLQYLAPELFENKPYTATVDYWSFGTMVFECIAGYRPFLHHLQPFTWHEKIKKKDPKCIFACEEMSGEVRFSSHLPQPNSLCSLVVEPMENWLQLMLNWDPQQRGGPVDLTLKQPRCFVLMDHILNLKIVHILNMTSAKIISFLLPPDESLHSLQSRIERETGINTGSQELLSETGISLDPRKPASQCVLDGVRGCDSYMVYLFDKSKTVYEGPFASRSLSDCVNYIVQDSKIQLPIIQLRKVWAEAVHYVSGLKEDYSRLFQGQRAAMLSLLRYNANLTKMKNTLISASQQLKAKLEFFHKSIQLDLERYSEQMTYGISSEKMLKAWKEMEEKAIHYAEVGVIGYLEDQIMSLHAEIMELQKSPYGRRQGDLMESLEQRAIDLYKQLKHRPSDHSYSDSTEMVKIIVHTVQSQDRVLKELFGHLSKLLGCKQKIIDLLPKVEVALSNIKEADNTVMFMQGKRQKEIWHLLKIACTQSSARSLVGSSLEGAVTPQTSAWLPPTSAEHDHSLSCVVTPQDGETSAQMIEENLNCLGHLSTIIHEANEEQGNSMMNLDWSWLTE

[7] = molecular target: T2, Inhibitor of nuclear factor kappa-B kinase subunit alpha (Homo sapiens); settings: at 1 µM
[8] = molecular target: T3, Inhibitor of nuclear factor kappa-B kinase subunit beta (Homo sapiens) (UniProt O14920); settings: at 0.1 µM
T3 sequence (whole entry): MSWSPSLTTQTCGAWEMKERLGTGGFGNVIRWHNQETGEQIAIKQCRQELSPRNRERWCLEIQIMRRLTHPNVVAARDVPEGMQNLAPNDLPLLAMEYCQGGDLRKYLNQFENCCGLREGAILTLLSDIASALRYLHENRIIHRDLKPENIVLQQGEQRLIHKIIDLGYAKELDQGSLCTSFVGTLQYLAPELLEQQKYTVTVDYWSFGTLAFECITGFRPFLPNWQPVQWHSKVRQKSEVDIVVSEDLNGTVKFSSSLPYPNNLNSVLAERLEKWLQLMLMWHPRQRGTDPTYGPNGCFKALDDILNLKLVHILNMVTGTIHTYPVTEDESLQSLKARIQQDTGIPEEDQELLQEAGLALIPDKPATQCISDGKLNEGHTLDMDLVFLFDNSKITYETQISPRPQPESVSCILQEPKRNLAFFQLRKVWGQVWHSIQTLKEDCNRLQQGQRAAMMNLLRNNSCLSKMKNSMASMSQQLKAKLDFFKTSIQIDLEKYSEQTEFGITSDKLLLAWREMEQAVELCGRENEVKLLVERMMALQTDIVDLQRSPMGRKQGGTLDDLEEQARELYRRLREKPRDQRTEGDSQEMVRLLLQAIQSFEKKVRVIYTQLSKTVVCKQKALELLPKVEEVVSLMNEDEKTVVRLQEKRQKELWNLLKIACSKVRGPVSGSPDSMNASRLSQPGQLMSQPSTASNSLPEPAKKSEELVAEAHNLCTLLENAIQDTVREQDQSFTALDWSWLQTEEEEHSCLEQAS

[9] = molecular target: T3, Inhibitor of nuclear factor kappa-B kinase subunit beta (Homo sapiens); settings: at 1 µM
[10] = molecular target: T4, Inhibitor of nuclear factor kappa-B kinase subunit epsilon (Homo sapiens) (UniProt Q14164); settings: at 0.1 µM
T4 sequence (whole entry): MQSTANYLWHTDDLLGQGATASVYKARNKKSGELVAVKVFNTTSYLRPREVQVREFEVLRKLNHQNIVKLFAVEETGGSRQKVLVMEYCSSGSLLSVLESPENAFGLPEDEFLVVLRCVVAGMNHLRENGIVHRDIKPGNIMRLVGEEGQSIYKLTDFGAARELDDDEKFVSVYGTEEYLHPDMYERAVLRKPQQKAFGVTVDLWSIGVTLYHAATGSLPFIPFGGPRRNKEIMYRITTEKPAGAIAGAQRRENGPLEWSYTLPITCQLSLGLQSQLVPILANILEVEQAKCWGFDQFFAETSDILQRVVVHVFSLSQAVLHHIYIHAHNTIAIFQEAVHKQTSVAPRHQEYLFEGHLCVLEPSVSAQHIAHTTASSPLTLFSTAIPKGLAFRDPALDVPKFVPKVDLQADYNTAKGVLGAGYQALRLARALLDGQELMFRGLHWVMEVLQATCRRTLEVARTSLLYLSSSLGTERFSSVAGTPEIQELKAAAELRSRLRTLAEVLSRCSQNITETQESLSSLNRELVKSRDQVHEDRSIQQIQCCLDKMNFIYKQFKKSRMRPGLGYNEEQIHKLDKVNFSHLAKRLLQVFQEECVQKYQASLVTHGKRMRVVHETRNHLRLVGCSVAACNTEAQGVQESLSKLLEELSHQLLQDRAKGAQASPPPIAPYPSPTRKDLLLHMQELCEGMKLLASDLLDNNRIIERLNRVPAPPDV

[11] = molecular target: T4, Inhibitor of nuclear factor kappa-B kinase subunit epsilon (Homo sapiens); settings: at 1 µM
[12] = molecular target: T5, Serine/threonine-protein kinase Nek1 (Homo sapiens) (UniProt Q96PY6); settings: at 0.1 µM
T5 sequence (whole entry): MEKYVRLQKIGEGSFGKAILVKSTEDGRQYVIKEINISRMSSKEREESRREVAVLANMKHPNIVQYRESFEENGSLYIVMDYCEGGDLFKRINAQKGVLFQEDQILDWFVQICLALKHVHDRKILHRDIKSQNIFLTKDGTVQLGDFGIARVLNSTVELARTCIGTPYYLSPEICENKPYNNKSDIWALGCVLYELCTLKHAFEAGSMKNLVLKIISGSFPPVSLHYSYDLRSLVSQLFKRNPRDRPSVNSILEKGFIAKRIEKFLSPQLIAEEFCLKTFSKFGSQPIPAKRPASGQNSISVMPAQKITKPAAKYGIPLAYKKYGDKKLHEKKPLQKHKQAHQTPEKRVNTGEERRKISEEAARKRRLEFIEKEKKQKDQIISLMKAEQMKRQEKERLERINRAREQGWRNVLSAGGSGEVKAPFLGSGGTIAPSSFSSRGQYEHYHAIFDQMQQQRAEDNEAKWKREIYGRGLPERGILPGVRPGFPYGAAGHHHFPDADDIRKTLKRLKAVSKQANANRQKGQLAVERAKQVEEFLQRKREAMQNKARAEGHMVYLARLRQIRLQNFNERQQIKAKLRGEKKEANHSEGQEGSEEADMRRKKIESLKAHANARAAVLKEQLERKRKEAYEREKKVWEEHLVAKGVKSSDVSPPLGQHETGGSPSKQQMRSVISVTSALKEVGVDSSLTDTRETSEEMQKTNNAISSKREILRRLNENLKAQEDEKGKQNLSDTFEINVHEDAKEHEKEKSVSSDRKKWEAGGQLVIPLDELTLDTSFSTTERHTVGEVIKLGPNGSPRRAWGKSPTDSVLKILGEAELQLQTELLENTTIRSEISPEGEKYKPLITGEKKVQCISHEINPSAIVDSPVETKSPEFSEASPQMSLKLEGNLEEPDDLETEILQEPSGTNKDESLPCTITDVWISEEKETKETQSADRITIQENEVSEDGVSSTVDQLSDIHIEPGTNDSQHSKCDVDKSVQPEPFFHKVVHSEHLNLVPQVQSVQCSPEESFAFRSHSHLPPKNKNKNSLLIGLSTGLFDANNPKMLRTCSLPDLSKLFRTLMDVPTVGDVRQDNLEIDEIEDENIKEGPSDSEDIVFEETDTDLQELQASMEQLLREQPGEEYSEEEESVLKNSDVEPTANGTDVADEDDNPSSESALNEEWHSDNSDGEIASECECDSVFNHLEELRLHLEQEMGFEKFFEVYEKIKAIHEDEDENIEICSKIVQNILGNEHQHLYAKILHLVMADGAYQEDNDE

[13] = molecular target: T5, Serine/threonine-protein kinase Nek1 (Homo sapiens); settings: at 1 µM
[14] = molecular target: T6, Serine/threonine-protein kinase Nek2 (Homo sapiens) (UniProt P51955); settings: at 0.1 µM
T6 sequence (whole entry): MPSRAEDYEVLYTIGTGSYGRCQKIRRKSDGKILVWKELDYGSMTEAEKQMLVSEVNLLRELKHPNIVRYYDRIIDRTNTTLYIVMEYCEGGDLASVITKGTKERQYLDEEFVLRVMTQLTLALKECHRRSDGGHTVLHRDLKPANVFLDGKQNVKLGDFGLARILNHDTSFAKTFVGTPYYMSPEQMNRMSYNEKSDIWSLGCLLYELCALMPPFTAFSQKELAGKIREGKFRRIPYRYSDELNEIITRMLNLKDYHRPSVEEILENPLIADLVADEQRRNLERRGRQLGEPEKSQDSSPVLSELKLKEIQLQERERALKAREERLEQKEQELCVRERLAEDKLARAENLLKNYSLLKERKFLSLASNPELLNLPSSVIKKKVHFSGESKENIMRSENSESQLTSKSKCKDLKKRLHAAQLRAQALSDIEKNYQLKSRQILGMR

[15] = molecular target: T6, Serine/threonine-protein kinase Nek2 (Homo sapiens); settings: at 1 µM
[16] = molecular target: Serine/threonine-protein kinase Nek6 (Homo sapiens) (UniProt Q9HC98); settings: at 0.1 µM
Sequence of Serine/threonine-protein kinase Nek6 (Homo sapiens) (Q9HC98 whole entry): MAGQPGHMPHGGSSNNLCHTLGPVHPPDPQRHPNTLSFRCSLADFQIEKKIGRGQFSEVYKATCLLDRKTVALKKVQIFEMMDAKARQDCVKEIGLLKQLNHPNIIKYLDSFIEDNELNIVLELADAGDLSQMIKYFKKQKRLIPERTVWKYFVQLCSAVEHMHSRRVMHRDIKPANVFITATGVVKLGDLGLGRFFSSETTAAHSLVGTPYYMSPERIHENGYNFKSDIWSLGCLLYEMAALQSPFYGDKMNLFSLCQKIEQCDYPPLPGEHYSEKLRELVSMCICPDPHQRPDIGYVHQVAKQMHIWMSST

[17] = molecular target: Serine/threonine-protein kinase Nek6 (Homo sapiens) (UniProt Q9HC98); settings: at 1 µM
[18] = molecular target: Serine/threonine-protein kinase Nek7 (Homo sapiens) (UniProt Q8TDX7); settings: at 0.1 µM
Sequence of Serine/threonine-protein kinase Nek7 (Homo sapiens) (Q8TDX7 whole entry, looked up): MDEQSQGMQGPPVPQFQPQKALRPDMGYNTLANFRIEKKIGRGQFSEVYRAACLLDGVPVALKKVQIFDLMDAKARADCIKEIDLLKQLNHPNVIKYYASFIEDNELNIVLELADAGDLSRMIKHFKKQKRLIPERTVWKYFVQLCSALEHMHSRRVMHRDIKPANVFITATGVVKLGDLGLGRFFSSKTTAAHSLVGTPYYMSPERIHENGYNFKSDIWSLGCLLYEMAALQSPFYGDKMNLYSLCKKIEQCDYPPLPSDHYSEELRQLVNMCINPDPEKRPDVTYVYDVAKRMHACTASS

[19] = molecular target: Serine/threonine-protein kinase Nek7 (Homo sapiens) (UniProt Q8TDX7); settings: at 1 µM
[20] = molecular target: T7, Serine/threonine-protein kinase Nek9 (Homo sapiens) (UniProt Q8TD19); settings: at 0.1 µM;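 note: reported value is the mean percent inhibition of NEK9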
T7 sequence (whole entry): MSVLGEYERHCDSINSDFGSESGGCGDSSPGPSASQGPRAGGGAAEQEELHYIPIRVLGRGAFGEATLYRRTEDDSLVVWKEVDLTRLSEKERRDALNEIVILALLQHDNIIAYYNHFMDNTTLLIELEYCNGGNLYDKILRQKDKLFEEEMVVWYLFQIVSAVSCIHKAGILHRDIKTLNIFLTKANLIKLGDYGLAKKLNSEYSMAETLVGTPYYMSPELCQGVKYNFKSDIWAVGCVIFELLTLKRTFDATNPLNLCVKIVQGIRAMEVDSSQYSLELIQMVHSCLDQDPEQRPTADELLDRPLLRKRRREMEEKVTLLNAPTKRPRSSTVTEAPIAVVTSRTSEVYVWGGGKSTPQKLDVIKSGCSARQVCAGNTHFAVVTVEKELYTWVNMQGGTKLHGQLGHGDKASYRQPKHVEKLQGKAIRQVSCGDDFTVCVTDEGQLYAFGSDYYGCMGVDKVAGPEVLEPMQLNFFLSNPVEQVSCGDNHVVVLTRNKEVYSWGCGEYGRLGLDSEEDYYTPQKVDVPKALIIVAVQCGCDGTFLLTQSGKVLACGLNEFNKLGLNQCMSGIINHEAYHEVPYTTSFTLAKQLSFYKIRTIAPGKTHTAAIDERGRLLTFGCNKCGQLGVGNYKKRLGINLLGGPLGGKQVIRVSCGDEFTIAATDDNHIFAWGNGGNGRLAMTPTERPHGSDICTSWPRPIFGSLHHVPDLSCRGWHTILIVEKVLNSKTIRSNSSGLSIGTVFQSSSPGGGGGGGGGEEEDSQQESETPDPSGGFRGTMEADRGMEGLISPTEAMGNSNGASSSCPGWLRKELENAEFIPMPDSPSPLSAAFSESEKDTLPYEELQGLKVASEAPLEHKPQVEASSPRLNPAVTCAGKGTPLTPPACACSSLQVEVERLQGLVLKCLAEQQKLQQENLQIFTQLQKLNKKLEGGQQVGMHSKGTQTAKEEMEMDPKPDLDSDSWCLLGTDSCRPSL

Sequence of Sphingosine kinase 1 (Homo sapiens) (Q9NYA1 whole entry): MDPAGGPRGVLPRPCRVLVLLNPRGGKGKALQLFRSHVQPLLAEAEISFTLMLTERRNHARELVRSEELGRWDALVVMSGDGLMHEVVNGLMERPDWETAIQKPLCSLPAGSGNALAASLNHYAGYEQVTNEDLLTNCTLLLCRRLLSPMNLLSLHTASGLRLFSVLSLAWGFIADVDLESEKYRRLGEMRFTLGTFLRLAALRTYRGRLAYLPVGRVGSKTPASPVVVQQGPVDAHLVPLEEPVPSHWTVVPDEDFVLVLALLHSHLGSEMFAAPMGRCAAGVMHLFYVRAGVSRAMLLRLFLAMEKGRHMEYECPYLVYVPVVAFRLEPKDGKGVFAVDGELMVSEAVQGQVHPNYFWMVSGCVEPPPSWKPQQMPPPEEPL

Row | SMILES | inhibition [1] [%] | inhibition [2] [%] | inhibition [3] [%] | inhibition [4] [%] | inhibition [5] [%] | inhibition [6] [%] | inhibition [7] [%] | inhibition [8] [%] | inhibition [9] [%] | inhibition [10] [%] | inhibition [11] [%] | inhibition [12] [%] | inhibition [13] [%] | inhibition [14] [%] | inhibition [15] [%] | inhibition [16] [%] | inhibition [17] [%] | inhibition [18] [%] | inhibition [19] [%] | inhibition [20] [%]
1 | FC(F)(F)CNc1nccc(-c2cnn3ncccc23)n1 | -0.16 | -1.21 | -4.21 | 9.47 | 3.8 | 1.92 | 9.86 | 4.92 | 5.42 | 6.69 | 0.44 | 2.31 | 0.95 | 3.06 | 2.24 | 0.83 | 0.6 | -1.64 | 1.79 | 4.65
2 | Cc1nnc(-c2cccc(-c3ccc(C(=O)NCC4CC4)cc3)c2)o1 | -1.04 | 0.67 | -1.45 | 5.98 | 8.99 | -9.01 | -3.16 | 6.42 | 5.6 | 7.79 | 8.77 | 3.27 | 4 | 6.76 | 5.41 | 2.74 | 6.86 | 4.29 | 4.11 | 4.46
